Tau fibril FP: blocks human tau fibril formation measured by polarization; AID 1468; hit rate 0.39% among 280,000; K18 P301L tau heparin fibrillization, Alexa594 FP, 6 h; Potency, µM (titrated, usually from 57.7 µM), usual class: inhibitors; active = well fitted curve in the direction sought with a large enough effect; inconclusive = small, poorly fitted or top-dose-only effect, or another doubt; inactive = no such curve, though single readings can be large; an effect the other way counts as inactive or inconclusive; note: nearly all actives have a fitted effect of over 55% in size
Target sequence (P10636 561-689 P618L limits assumed): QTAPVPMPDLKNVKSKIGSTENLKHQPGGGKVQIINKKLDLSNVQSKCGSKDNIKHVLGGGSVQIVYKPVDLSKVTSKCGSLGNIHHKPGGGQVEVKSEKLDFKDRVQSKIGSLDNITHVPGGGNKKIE
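Steps: dispense K18 P301L tau (15 uM plus 0.24 uM Alexa 594 tracer, final) in pH 7 sodium acetate; add compound; add heparin (20 uM final); incubate 6 hr, 37 C; add ThT (30 uM final); after 1 hr ambient, read FP.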
Tau fibril ThT: inhibitors of human tau fibril formation, thioflavin T binding | P10636 | recombinant tau K18 P301L, heparin-induced fibrillization, ThT fluorescence | Potency, µM (top dose mostly 57.4 µM), most hits filed as inhibitors | hit rate 2.1% among 270,000; active = well fitted curve in the direction sought with a large enough effect; inconclusive = small, poorly fitted or top-dose-only effect, or another doubt; inactive = no such curve, though single readings can be large; an effect the other way counts as inactive or inconclusive; note: nearly all actives have a fitted effect of over 55% in size
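Aggregation was driven by heparin (20 uM final) acting on recombinant tau […] bearing P301L in 100 mM sodium acetate pH 7; fibrils were detected with Thioflavin T.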
JMJD2E inh: JMJD2E (human) inhibition | Potency, µM (doses to about 57.1 µM), usual class: inhibitors | AID 2147 | hit rate 1.6% among 230,000 | JMJD2E catalytic domain, FDH-coupled NADH fluorescence (FDH is formaldehyde dehydrogenase) | B2RXH2; note: nearly all actives have a fitted effect of over 50% in size
Target sequence (B2RXH2 1-337 limits assumed): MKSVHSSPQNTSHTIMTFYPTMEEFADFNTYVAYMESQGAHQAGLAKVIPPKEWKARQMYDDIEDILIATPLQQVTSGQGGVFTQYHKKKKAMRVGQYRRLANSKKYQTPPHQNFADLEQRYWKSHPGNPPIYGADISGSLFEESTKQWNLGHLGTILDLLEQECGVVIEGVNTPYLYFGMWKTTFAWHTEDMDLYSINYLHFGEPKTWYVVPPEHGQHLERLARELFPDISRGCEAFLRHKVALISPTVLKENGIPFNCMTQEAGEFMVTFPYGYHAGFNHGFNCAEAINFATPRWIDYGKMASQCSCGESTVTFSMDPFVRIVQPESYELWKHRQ
Tau fluor counter: counter-screen for tau fibril formation inhibitors; tau K18 P301L Alexa594 fluorescence, heparin fibrillization; Potency, µM (doses to about 57.7 µM); hit rate 0.93% among 280,000; AID 1463; active = well fitted curve in the direction sought with a large enough effect; inconclusive = small, poorly fitted or top-dose-only effect, or another doubt; inactive = no such curve, though single readings can be large; an effect the other way counts as inactive or inconclusive; note: nearly all actives have a fitted effect of over 55% in size
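Human tau K18 P301L (15 uM unlabeled, 0.24 uM Alexa 594-labeled) in 100 mM sodium acetate pH 7 with 20 uM heparin, 6 hr at 37 C. ThT 30 uM added, 1 hr ambient; Alexa 594 FP and total fluorescence read at 555/632 nm.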
HPGD inh: HPGD (human) dehydrogenase inhibition; hit rate 4.3% among 150,000; AID 894; Potency, µM, usual class: inhibitors; purified HPGD, NADH fluorescence kinetic, PGE2 substrate; P15428
Target sequence (P15428 whole entry, looked up): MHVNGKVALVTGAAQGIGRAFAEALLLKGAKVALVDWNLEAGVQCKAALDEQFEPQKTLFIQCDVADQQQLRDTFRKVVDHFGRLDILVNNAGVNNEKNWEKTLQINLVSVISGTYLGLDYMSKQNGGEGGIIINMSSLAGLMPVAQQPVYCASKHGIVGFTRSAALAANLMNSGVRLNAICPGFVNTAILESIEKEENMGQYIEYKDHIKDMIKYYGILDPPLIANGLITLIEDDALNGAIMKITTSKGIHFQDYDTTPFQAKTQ
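20 nM HPGD preincubated 15 min at room temperature with compound in 50 mM Tris-HCl pH 8, 0.01% Tween 20. Started with 1 mM NAD+ and 30 uM prostaglandin E2; NADH fluorescence (360/450 nm) read 5 times over 30-s intervals, last minus first.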
ALDH1A1 block: inhibitors of human aldehyde dehydrogenase 1A1; AID 1030; hit rate 7.3% among 220,000; P00352; Potency, µM (series often up to 75.3 µM), actives largely listed as inhibitors; Purified ALDH1A1, NADH fluorescence, propionaldehyde substrate
Hits are given with their value; [ ] = dose if it differs, or a comment. Sampled rows, rich in hits. Any-hit rate of the full collection: about 9.9%. Unless noted, calls come from the whole dose curve; as a rule, active = well fitted inhibition curve with a large enough effect (not every such curve was filed as active); inconclusive = small, poorly fitted or top-dose-only effect, or another doubt; inactive = no such curve, though single readings can be large or run the other way.

`CCC(=O)[C@@]1(C)[C@H](C)C[C@@H]2[C@@H]3CCC4=CC(=O)C=C[C@@]4(C)[C@H]3[C@H](O)C[C@]21C` gave JMJD2E inh inactive, HPGD inh inactive and ALDH1A1 block inactive.
For Cc1ccc(CSc2nnc(-c3ccc4c(c3)OCO4)o2)cc1 the results were Tau fibril FP inactive, Tau fibril ThT inconclusive, JMJD2E inh inactive, Tau fluor counter inactive, HPGD inh inactive and ALDH1A1 block inactive.
Screening Cc1ccc(/C=C/C(=O)N2CC(=O)Nc3ccccc32)o1 returned Tau fibril FP inactive, Tau fibril ThT inactive, JMJD2E inh inconclusive, Tau fluor counter inactive and ALDH1A1 block 20µM.
Screening CCOc1ccccc1N(C)C(=O)NCc1noc2ccccc12 returned Tau fibril FP inactive, Tau fibril ThT inactive and Tau fluor counter inactive.
For O=C1CS/C(=N/N=C/c2c[nH]c3ccccc23)N1 the results were Tau fibril FP inactive, JMJD2E inh inactive and Tau fluor counter inactive.
Cc1cccc(NC(=O)CSc2ccc(-c3ccco3)nn2)c1C was read as Tau fibril FP inactive, Tau fibril ThT inactive, JMJD2E inh inconclusive, Tau fluor counter inactive, HPGD inh inactive and ALDH1A1 block 24µM.
`COc1ccc(C(=O)NCC(=O)N=Nc2c(O)n(Cc3ccccc3)c3ccccc23)cc1OC` gave Tau fibril FP inactive, Tau fibril ThT inconclusive, JMJD2E inh inactive, Tau fluor counter inactive, HPGD inh inactive and ALDH1A1 block 18µM.
O=C1N=C(N2CCCC2)S/C1=C\C=C\c1ccccc1 was read as Tau fibril FP inactive, Tau fibril ThT inconclusive, JMJD2E inh inactive and Tau fluor counter inactive.
Screening Brc1ccc2nc(-c3cccs3)c(NCC3CCCO3)n2c1 (centres undefined) returned Tau fibril FP inactive, Tau fibril ThT inconclusive, JMJD2E inh inconclusive, Tau fluor counter inconclusive and ALDH1A1 block 7.9µM.
CCOC(=O)N/N=C/c1ccc(OCCSc2ccc(Cl)cc2)c(OC)c1 was read as Tau fibril FP inactive, Tau fibril ThT inconclusive, JMJD2E inh inactive, Tau fluor counter inactive, HPGD inh inactive and ALDH1A1 block inactive.
`Fc1ccccc1Cc1noc(CN(Cc2ccccn2)CC2CCCO2)n1` (centres undefined) gave Tau fibril FP inactive, Tau fibril ThT inactive, JMJD2E inh inactive, Tau fluor counter inactive and ALDH1A1 block inconclusive.
For COc1ccc(N(CC(=O)NCCC2=CCCCC2)S(=O)(=O)c2ccc(C)cc2)cc1 the results were Tau fibril FP inactive, Tau fibril ThT inactive, JMJD2E inh inactive, Tau fluor counter inactive and ALDH1A1 block inactive.
`O=C(O)[C@H]1O[C@H]1C(=O)O` gave HPGD inh inactive and ALDH1A1 block inactive[13.5 µM].
Screening COc1ccc2c(c1)OC1(O)COc3cc(OC)c(OC)cc3C1=C2 (centres undefined) returned Tau fibril FP inconclusive, Tau fibril ThT 5.6µM, JMJD2E inh inconclusive, Tau fluor counter inconclusive, HPGD inh inconclusive and ALDH1A1 block inconclusive.
For Oc1ccc(F)c2cccnc12 the results were Tau fibril FP inactive, Tau fibril ThT inactive, JMJD2E inh 20µM, Tau fluor counter inactive and ALDH1A1 block inactive.
O=C1OCCN1C(=O)[C@H]1[C@H](c2ccc([N+](=O)[O-])cc2)C(c2ccc(F)cc2)=NN1c1ccccc1 was read as Tau fibril FP inactive, Tau fibril ThT inactive, Tau fluor counter inconclusive, HPGD inh inactive and ALDH1A1 block inactive.
Screening O=C(O)c1cccc(C[C@H](Br)C(=O)O)c1 returned HPGD inh inactive and ALDH1A1 block inactive[13.5 µM].
O=C(Nc1ccccc1Cl)C(Cl)C(=O)c1ccccc1 (centres undefined) was read as Tau fibril FP inactive, Tau fibril ThT inactive, JMJD2E inh inactive, Tau fluor counter inactive and ALDH1A1 block 1.78µM.
`COc1ccc2c(c1)c1c(c(=O)n(-c3cccc(C)c3)c(=O)n1CC(=O)NCCC1=CCCCC1)n2C` gave Tau fibril FP inactive, Tau fibril ThT inactive and Tau fluor counter inactive.
For COc1ccc(N=Nc2ccc(N)nc2N)cc1 the results were Tau fibril FP inconclusive, Tau fibril ThT 2.5µM, JMJD2E inh inconclusive, Tau fluor counter inconclusive and ALDH1A1 block inactive.
`OC1C2COC(O2)[C@H](O)C1O` (some centres undefined) gave Tau fibril FP inactive, Tau fibril ThT inactive, JMJD2E inh inactive, Tau fluor counter inactive, HPGD inh inactive and ALDH1A1 block inactive.
`COCCCn1c(=O)/c(=C\c2ccccc2OC(F)F)s/c1=C(/C#N)C(=O)N1CCOCC1` gave Tau fibril FP inactive, Tau fibril ThT inactive, JMJD2E inh inactive, Tau fluor counter inactive and ALDH1A1 block 6.3µM.
`CN(C)c1ccc(C(CNC(=O)c2c(F)cccc2Cl)N2CCOCC2)cc1` (centres undefined) gave Tau fibril FP inactive, Tau fibril ThT inactive and Tau fluor counter inactive.
Screening O=C(O/N=C1/CCSc2ccccc21)c1ccccc1 returned Tau fibril FP inactive, Tau fibril ThT inconclusive, JMJD2E inh inactive, Tau fluor counter inactive, HPGD inh 17.8µM and ALDH1A1 block 18.9µM.
Screening COc1ccccc1N1CCN(C(=O)c2cc3c(=O)oc4ccc(C)cc4c3s2)CC1 returned Tau fibril FP inactive, Tau fibril ThT inactive and Tau fluor counter inactive.
`Cc1ccccc1N(CC(=O)N/N=C/c1cc(C)n(-c2ccccc2C)c1C)S(C)(=O)=O` gave Tau fibril FP inactive, Tau fibril ThT inactive, JMJD2E inh inconclusive, Tau fluor counter inactive, HPGD inh inconclusive and ALDH1A1 block 4µM.
`COC(=O)c1ccc(CSc2n[nH]c(=S)s2)o1` gave Tau fibril FP inactive, Tau fibril ThT inactive, JMJD2E inh inconclusive, Tau fluor counter inactive, HPGD inh inconclusive and ALDH1A1 block 3.5µM.
O=C(c1ccco1)c1coc2c1cc(O)c1ccccc12 was read as Tau fibril FP inactive, Tau fibril ThT 3.5µM, JMJD2E inh inactive, Tau fluor counter inconclusive and ALDH1A1 block inconclusive.
O=C(COc1ccc([N+](=O)[O-])cc1)N/N=C/c1cc([N+](=O)[O-])ccc1N1CCOCC1 was read as Tau fibril FP inactive, Tau fibril ThT 3.98µM, JMJD2E inh inactive, Tau fluor counter inactive, HPGD inh inactive and ALDH1A1 block 3.55µM.
For Cc1cccc(CCNC(=O)C2CCC(CNS(=O)(=O)c3cccs3)CC2)c1 (centres undefined) the results were Tau fibril FP inactive, Tau fibril ThT inactive, JMJD2E inh inactive, Tau fluor counter inactive and ALDH1A1 block 1.8µM.
Screening Cc1ccc(-c2cc(C(=O)NN3CCOCC3)c3cc(Br)ccc3n2)o1 returned Tau fibril FP inactive, Tau fibril ThT inconclusive, JMJD2E inh inconclusive, Tau fluor counter inactive and ALDH1A1 block inconclusive.
For CC(=O)c1c(C)[nH]c(C(=O)N2CCCCCC2)c1C the results were Tau fibril FP inactive, Tau fibril ThT inactive, JMJD2E inh inactive, Tau fluor counter inactive, HPGD inh 13µM and ALDH1A1 block inactive.
`CCc1ccc(C(=O)CSc2n[nH]c(C)n2)cc1` gave Tau fibril FP inactive, Tau fibril ThT inactive, JMJD2E inh inconclusive, Tau fluor counter inactive, HPGD inh 35µM and ALDH1A1 block 11µM.

Source: PubChem (National Center for Advancing Translational Sciences (NCATS))
